# Results taken from PMC4336329 (PLoS ONE, 2015).
# The whole screen tested about 310,000 compounds, of which about 14,000 (4.5%) showed an effect of 50% or more. Effects have a minus sign here. Shown is part of a subset that was picked to be rich in strong results.
# Target: human ether-à-go-go-related gene (hERG) potassium channel (human, UniProt Q12809)
# Experiment: primary screen, population patch clamp on CHO cells stably expressing hERG; higher = less effect of the substance
# 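Further: peak tail current of the secondary pulse compared with the same well before compound.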
# Sequence of human ether-à-go-go-related gene (hERG) potassium channel (Q12809 whole entry, looked up): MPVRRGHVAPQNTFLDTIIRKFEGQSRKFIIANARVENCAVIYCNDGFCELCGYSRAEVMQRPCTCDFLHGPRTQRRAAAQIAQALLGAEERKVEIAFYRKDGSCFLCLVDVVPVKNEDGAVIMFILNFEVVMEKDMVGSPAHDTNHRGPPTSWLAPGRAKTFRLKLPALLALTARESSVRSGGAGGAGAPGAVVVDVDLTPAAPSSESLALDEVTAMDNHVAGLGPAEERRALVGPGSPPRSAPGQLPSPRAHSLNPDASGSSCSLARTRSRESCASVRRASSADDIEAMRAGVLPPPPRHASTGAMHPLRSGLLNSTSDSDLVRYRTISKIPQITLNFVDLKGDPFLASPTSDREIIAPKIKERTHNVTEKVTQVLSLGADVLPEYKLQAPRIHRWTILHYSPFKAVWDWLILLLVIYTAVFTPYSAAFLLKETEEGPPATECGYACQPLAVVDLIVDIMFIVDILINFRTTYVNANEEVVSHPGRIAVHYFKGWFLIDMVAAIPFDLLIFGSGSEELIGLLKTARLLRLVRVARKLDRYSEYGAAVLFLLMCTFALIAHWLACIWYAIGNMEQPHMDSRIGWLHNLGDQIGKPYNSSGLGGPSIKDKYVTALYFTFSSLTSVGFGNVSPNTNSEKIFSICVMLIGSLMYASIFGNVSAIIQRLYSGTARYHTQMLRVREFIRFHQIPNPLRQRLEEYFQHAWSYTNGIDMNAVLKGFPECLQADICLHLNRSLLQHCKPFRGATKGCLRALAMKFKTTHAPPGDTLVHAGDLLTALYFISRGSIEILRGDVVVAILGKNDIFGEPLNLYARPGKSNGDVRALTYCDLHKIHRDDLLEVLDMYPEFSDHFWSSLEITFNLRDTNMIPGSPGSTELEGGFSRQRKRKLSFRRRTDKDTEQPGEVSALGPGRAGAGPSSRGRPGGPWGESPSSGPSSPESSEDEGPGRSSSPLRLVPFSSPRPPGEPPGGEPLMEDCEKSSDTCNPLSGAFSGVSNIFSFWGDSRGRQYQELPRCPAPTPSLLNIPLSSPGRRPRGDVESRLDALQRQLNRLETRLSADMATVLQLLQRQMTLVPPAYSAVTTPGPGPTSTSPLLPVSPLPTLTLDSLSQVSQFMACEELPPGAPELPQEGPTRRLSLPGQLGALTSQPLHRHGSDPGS
row,SMILES,"hERG current change (%, negative = inhibition) at 10uM"
1,O=C(Nc1ccccc1-c1nnn(CC(=O)N2CCCc3ccccc32)n1)c1ccc(Cl)cc1,8.92%
2,COc1ccc(O)c(CN2CCC(n3nccc3NC(=O)CCOc3ccccc3)CC2)c1,-60.4%
3,O=C(O)c1c(-n2cccc2)sc2c1CCCC2,24.4%
4,O=C(O)C(=O)O.c1ccc(OCCN2CCOCC2)cc1,12%
5,O=C(NCCCN1CCCC1=O)c1ccc2c(=O)n(Cc3ccco3)c(=S)[nH]c2c1,-17.8%
6,Cc1nnc(NNS(=O)(=O)c2ccc(Cl)cc2)[nH]c1=O,-17.3%
7,O=C(CN1CCN(Cc2ccccc2)CC1)N/N=C/c1ccco1,-5.43%
8,CCOc1ccccc1C(=O)N(C)CC(=O)Nc1ccc(OC)cc1,12%
9,CCOC(=O)C1=C(CSc2n[nH]c(N)n2)NC(=O)NC1C (centres unmarked),3.79%
10,COc1ccc(C(=O)N2CCN(Cc3ccccn3)CC2)cc1.O=C(O)C(=O)O,-5.82%
11,Cc1sc2ncn(CC(=O)N3CCN(c4ccc(F)cc4)CC3)c(=O)c2c1S(=O)(=O)N1CCOCC1,-64.3%
12,COc1cccc(C(=O)/C=C/c2ccc(N3CCCCC3)c([N+](=O)[O-])c2)c1,-3.01%
13,CS(=O)(=O)c1ccc(C(=O)NCCN2C(=O)S/C(=C\c3cccnc3)C2=O)cc1[N+](=O)[O-],1.32%
14,CCOc1ccc(CN(C)CC(=O)Nc2ccc3c(c2)CCC3)cc1OC,-39%
15,COc1ccc(-n2cc(CNCCCN3CCCC3=O)c(-c3ccccc3Cl)n2)cc1,-60.9%
16,Cc1ccc(N2CCN(S(=O)(=O)c3nnc(NC(=O)c4ccco4)s3)CC2)cc1,15.6%
17,Cc1ccccc1-n1c(-c2csc(C)c2C)n[nH]c1=S,17.6%
18,CN(C)CCNc1ncnc2sc(-c3ccccc3)cc12,-21.1%
19,O=C(CSc1nnc(-c2ccco2)c(-c2ccco2)n1)Nc1ccccc1,-75.2%
20,COc1cc(C(=O)N2CCN(c3ccccc3Cl)CC2)ccc1OCC(=O)N1CCOCC1,-28.6%
21,O=C(COc1ccc(Cl)cc1)NCC(=O)N1CCC2(CC1)NCCc1[nH]cnc12,7.16%
22,CC(C)(C)C(=O)N1CCN(c2nc3ccc(Br)cc3s2)CC1,-8.45%

row,SMILES,"hERG current change (%, negative = inhibition) at 10uM"
1,CCCN(CCC)c1ncnc2nc[nH]c12,-7.36%
2,O=C(CCCN1C(=O)c2ccccc2C1=O)NCCCn1ccnc1,13.4%
3,Cc1ccc(-c2nc(N)c3c(-c4ccc(C)cc4)nn(C(C)(C)C)c3n2)cc1,-1.71%
4,CCN(CC)CCCn1c2c(c(SCC(=O)Nc3ccc(OC(F)(F)F)cc3)nc1=O)CCC2,-67.7%
5,CN(Cc1cccs1)C(=O)c1cc(S(=O)(=O)N2CCOCC2)ccc1N1CCCC1,-27.1%
6,COc1ccccc1C(=O)C1CCCN(C(=O)c2cc(C(C)C)no2)C1 (centres unmarked),-5.26%
7,CCCCCC(=O)N1CC2(CC(c3cccc(NC(=O)COc4ccc(Cl)cc4)c3)=NO2)C[C@@H]1C(N)=O (some centres unmarked),-77%
8,Fc1ccc(NC(=S)NCc2cccnc2)cc1,13.1%
9,O=C1c2cccc3cccc(c23)C(=O)N1OS(=O)(=O)c1ccc(Br)cc1,24.2%
10,CN(C)c1cc(C(F)(F)F)nc(-c2ccccn2)n1,-0.728%
11,O=[N+]([O-])c1cccnc1Sc1ccc(Cl)cc1,-11%
12,O=C1CC(c2ccccc2)CC(O)=C1C=NC1CCCCCC1 (centres unmarked),6.58%
13,C=CCNCCCCOc1ccc(Br)cc1C.O=C(O)C(=O)O,-41%
14,O=C(Nc1ccc(Br)cc1)C1C2C=CC3(O2)C1C(=O)N(CCN1CCOCC1)C3C(=O)NC1CCCCC1 (centres unmarked),-3.6%
15,O=Cc1ccc(N2N=C(c3ccccc3)CC2c2ccccc2)cc1 (centres unmarked),24.3%
16,CN1CCN(C(=O)CCN2C(=O)/C(=C/c3cccc(Br)c3)SC2=S)CC1,11.4%
17,COc1cccc(NC(=S)NNC(=O)CCn2cc([N+](=O)[O-])cn2)c1,-2.61%
18,Oc1cccc2nc3ccccc3nc12,2.6%
19,NC(=O)CC(NC(=O)c1cccc(Br)c1)c1ccc(N2CCN(c3ccc(F)cc3)CC2)c([N+](=O)[O-])c1 (centres unmarked),-2.08%
20,CCOC(=O)C1CCCN(Cc2ccc(OCc3ccccc3)c(OC)c2)C1.O=C(O)C(=O)O (centres unmarked),-62.2%
21,CCc1ccc(C(=O)Nc2cccc(-c3nn[nH]n3)c2)s1,16.9%
22,CC(=O)c1c(C)n(Cc2ccccc2)c2ccc(O)cc12,12.8%
